Assay [1] in a line: qHTS assay to test for compound auto fluorescence at 535 nm (green) in HEK293 cells (AID 720680). (In qHTS, concentration-response curves come from the screen itself.)
The nature of assay [2]: qHTS assay to test for compound auto fluorescence at 460 nm (blue) in HEK293 cell free culture (AID 720681). In short, it runs like this: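 Compounds were added to cell-free DMEM with 10% FBS and fluorescence read directly. The blue channel used 405 nm excitation and 460 nm emission, with triamterene as the reference fluorophore.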
Assay [3] is described as follows: qHTS assay to test for compound auto fluorescence at 590 nm (red) in HEK293 cell free culture (AID 720683). In a few lines: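 Cell-free wells of DMEM with 10% FBS received compound, and intrinsic fluorescence was read at excitation/emission 540/590 nm. Values expressed as equivalence to Rose Bengal sodium.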
The nature of assay [4]: qHTS assay to test for compound auto fluorescence at 590 nm (red) in HepG2 cell free culture (AID 720684). In a few lines: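 Compounds are added to culture medium (MEM, 10% FBS) lacking cells, then fluorescence is read at excitation 540 nm, emission 590 nm, with Rose Bengal sodium as the equivalency standard.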
Assay [5] can be described thus: qHTS assay to test for compound auto fluorescence at 460 nm (blue) in HepG2 cell free culture (AID 720685). In short, it runs like this:
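Compound (23 nL) or DMSO pinned into cell-free MEM with 10% FBS; blue fluorescence read at 405/460 nm excitation/emission, expressed as auto-fluorescence equivalency to triamterene.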

Assay [6] is described as follows: qHTS assay to test for compound auto fluorescence at 535 nm (green) in HepG2 cell free culture (AID 720686).
For assay [7], the target named is Glucocorticoid receptor (Homo sapiens) (UniProt P04150). The assay can be described thus: qHTS assay to identify small molecule agonists of the glucocorticoid receptor (GR) signaling pathway (AID 720691; active means well fitted activation curve with a large enough effect in the signal ratio in the repeat runs, not every such curve was filed as active; the % refers to the signal ratio). In a few lines: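 GR-bla HeLa cells carrying a GRE-driven beta-lactamase reporter, exposed to compounds for 18 h at 37 C. Reporter activation read as fluorescence after 2 h with LiveBLAzer B/G FRET substrate at room temperature.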

Assay [8] is described as follows: qHTS assay to identify small molecule antagonists of the glucocorticoid receptor (GR) signaling pathway - cell viability counter screen (AID 720693). Further: nearly all actives have a fitted effect of over 55% in size.
Assay [9] can be described thus: qHTS assay for identifying genotoxic compounds that show differential cytotoxicity against isogenic chicken DT40 cell lines with known DNA damage response pathways - wild type cell line (AID 743012). Further: nearly all actives have a fitted effect of over 60% in size. Further: potency means the concentration at half of the fitted maximal effect. In short, it runs like this: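 Wild-type DT40 cells (300/well) exposed to compounds for 40 hours at 37 C/5% CO2. Viability read by CellTiter-Glo luminescence after 30 min at room temperature.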

A short description of assay [10]: qHTS assay for identifying genotoxic compounds that show differential cytotoxicity against isogenic chicken DT40 cell lines with known DNA damage response pathways - Rad54/Ku70 mutant cell line (AID 743015). Further: nearly all actives have a fitted effect of over 60% in size. Further: potency means the concentration at half of the fitted maximal effect.
Assay [11] can be described thus: qHTS assay to identify small molecule antagonists of the androgen receptor (AR) signaling pathway - cell viability counter screen (AID 743033; further: nearly all actives have a fitted effect of over 45% in size; further: potency means the concentration at half of the fitted maximal effect).
Assay [12] in a line: qHTS assay to identify small molecule antagonists of the thyroid receptor (TR) signaling pathway - cell viability counter screen (AID 743064). Further: nearly all actives have a fitted effect of over 50% in size. In short, it runs like this: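 GH3.TRE-Luc rat pituitary cells carrying a TRE-luciferase reporter were treated with compound plus 1 nM T3 (final) for 23.5 h at 37 °C. Viability was then read in the same wells by CellTiter-Fluor fluorescence after a further 30 min.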

Assay [13] addresses Glucocorticoid receptor (Homo sapiens) (UniProt P04150). The assay is described as follows: qHTS assay to identify small molecule antagonists of the glucocorticoid receptor (GR) signaling pathway (AID 720692; active means well fitted inhibition curve with a large enough effect in the signal ratio in the repeat runs, not every such curve was filed as active; the % refers to the signal ratio). In short, it runs like this: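 GR-bla HeLa cells carrying a GRE-driven beta-lactamase reporter received compound after 4 h plating, then dexamethasone (5 nM final). After 18 h at 37C, the FRET substrate was loaded for 2 h at room temperature and fluorescence read.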

Assay [14] can be described thus: qHTS assay for identifying genotoxic compounds that show differential cytotoxicity against isogenic chicken DT40 cell lines with known DNA damage response pathways - Rev3 mutant cell line (AID 743014). Further: nearly all actives have a fitted effect of over 55% in size. Further: potency means the concentration at half of the fitted maximal effect.
Assay [15] can be described thus: qHTS assay to identify small molecule antagonists of the androgen receptor (AR) signaling pathway using the MDA cell line - cell viability counter screen (AID 743041; further: nearly all actives have a fitted effect of over 45% in size). In a few lines:
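Same-well cytotoxicity was assessed by CellTiter-Fluor in MDA-kb2 AR-luc cells after 16 h of compound treatment under R1881 agonism.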

Assay [16] is described as follows: qHTS assay to test for compound auto fluorescence at 535 nm (green) in HEK293 cell free culture (AID 720682). In short, it runs like this: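 Read-out: 485/535 nm fluorescence intensity, calibrated against fluorescein. Medium only (DMEM + 10% FBS, no cells); test compound or DMSO vehicle added by pintool before plate reading.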
Assay [17] can be described thus: qHTS assay to test for compound auto fluorescence at 460 nm (blue) in HepG2 cells (AID 720687). In short, it runs like this: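 HepG2 cells in MEM with 10% FBS, attached overnight at 37 C, were exposed to compound or DMSO for 1 hr at 37 C, 5% CO2. Blue fluorescence was read at 405/460 nm, with triamterene as reference fluorophore.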
In assay [18] the target is Androgen receptor (Homo sapiens) (UniProt P10275). The assay can be described thus: qHTS assay to identify small molecule agonists of the androgen receptor (AR) signaling pathway using the MDA cell line (AID 743040; further: nearly all actives have a fitted effect of over 20% in size). In a few lines:
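Human breast carcinoma MDA-kb2 reporter cells (MMTV-luc, AR/GR elements) were treated for 16 h at 37C in 0% CO2 following a 5 h settling period. Signal was quantified by ONE-Glo luminescence.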

Assay [19] has the same target. The assay can be described thus: qHTS assay to identify small molecule antagonists of the androgen receptor (AR) signaling pathway using the MDA cell line (AID 743042; further: nearly all actives have a fitted effect of over 55% in size). In short, it runs like this:
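MDA-kb2 breast carcinoma cells carrying MMTV-luciferase (AR/GR responsive) were co-treated with compounds and the agonist R1881 for 16 h at 37C. Inhibition read as ONE-Glo luminescence; CellTiter-Fluor fluorescence measured in parallel for cytotoxicity.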

Values joined by “and” are separate entries in the source; they are usually repeats but may differ in a detail not shown here. Identical values can stand only once. A number with no mark means an inactive call. Inconclusive results are not listed. Active and inactive are the calls of the source. Unless noted, the call rests on the fitted dose curve; in most records, active means well fitted curve in the direction sought with a large enough effect in the repeat runs; inconclusive means weak or mixed curves; inactive means no such curve, though single readings can be large; an effect the other way counts as inactive or inconclusive.

Sequence of Glucocorticoid receptor (Homo sapiens) (P04150 whole entry, looked up): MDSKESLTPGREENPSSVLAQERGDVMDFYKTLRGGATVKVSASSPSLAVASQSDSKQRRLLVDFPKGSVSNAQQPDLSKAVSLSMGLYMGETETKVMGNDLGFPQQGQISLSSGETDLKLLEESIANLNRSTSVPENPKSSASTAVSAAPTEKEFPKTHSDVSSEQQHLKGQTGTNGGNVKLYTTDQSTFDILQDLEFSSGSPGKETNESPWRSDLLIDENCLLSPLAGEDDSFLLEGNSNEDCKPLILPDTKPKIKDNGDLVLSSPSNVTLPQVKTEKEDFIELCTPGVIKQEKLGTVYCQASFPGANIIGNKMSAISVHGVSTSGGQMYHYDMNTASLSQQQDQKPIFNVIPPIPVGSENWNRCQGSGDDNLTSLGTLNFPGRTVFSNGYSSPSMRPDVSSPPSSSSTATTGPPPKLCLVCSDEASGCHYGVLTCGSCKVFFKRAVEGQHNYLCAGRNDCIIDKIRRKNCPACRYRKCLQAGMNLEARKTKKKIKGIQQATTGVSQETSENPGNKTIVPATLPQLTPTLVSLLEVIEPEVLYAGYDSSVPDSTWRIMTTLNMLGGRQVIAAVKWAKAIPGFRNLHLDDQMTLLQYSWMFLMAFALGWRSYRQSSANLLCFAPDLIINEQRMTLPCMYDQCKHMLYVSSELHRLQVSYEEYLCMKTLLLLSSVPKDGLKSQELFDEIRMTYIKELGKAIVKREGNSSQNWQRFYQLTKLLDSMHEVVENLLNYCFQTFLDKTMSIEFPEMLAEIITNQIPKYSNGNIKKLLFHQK
Sequence of Androgen receptor (Homo sapiens) (P10275 whole entry, looked up): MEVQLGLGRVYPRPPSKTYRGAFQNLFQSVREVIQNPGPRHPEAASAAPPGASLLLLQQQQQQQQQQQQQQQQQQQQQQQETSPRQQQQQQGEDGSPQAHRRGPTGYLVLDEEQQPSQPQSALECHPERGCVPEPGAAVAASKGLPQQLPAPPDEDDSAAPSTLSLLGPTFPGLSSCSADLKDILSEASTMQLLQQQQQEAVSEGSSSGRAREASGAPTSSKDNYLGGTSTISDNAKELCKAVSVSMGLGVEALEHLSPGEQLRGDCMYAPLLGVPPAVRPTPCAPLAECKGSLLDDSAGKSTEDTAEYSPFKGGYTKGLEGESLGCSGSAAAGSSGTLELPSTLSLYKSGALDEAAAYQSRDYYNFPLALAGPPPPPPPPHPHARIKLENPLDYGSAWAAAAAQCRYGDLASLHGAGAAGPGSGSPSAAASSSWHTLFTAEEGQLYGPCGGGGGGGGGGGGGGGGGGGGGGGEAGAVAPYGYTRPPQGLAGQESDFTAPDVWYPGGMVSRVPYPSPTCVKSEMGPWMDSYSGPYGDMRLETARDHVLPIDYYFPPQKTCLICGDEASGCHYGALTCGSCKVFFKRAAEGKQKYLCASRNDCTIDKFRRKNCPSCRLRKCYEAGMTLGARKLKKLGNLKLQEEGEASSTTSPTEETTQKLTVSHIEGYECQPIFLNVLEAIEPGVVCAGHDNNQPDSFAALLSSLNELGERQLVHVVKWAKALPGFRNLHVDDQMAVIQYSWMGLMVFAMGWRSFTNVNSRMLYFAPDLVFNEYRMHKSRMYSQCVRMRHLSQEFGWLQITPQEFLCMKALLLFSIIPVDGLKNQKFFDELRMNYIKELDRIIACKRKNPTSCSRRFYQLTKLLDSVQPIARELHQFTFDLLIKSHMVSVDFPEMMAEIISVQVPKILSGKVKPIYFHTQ

For `O=C(/C=C/c1ccccc1)OCCCc1ccccc1`, the result in [1], in assay [3], in assay [4] and in assay [6] was inactive. The Potency entry in [2], in [5], in [7], in assay [8], in assay [9] and in assay [10] was “inactive” throughout. Besides, the Potency result in assay [11] and in assay [12] was “inactive” each time.

On to `CC(CCc1ccc2c(c1)OCO2)NN` (stereo unspecified), for which the outcome in assay [1], in assay [3], in assay [4] and in assay [6] was inactive. For the same compound, the Potency entry in [2], in [5], in assay [7], in assay [13], in assay [8] and in [9] was “inactive” in each case. For the same compound, the Potency result in assay [14], in assay [10], in assay [11], in [15] and in [12] was “inactive” throughout.

Take `CCC(C)(O)CCC=C(C)C` (stereo unspecified): the result in assay [1], in assay [16], in assay [3], in assay [4] and in [6] was inactive. Besides, the Potency entry in assay [5], in [17], in assay [7], in assay [13], in assay [8] and in assay [9] was “inactive” each time. The Potency result in assay [10], in assay [11] and in [15] was “inactive” in each case.

Turning to `Cc1ccc(S(=O)(=O)NC2CCCCC2)cc1`, the compound was classed as inactive in assay [1], in assay [3], in [4] and in [6]. Further, the Potency result in assay [2], in assay [5], in assay [17], in assay [7], in assay [13] and in assay [8] was “inactive” each time. Also, the Potency result in assay [11], in assay [15] and in assay [12] was “inactive” each time.

In the case of `Cc1oncc1C(=O)Nc1ccc(C(F)(F)F)cc1`, the call in [1], in assay [3], in assay [4] and in assay [6] was inactive. Moreover, the Potency result in [5], in [7], in assay [13], in assay [8] and in [15] was “inactive” each time. The Potency in assay [9] is 7.7 µM (active); in [14], 804 nM (active) and 3.44 µM (active); in [10], 2.27 µM (active) and 4.86 µM (active); in assay [11], 54.9 µM (active).

Take `CC(C)=CC=O`: the compound was classed as inactive in [1], in assay [16], in [3], in assay [4] and in assay [6]. The Potency entry in assay [5], in [17], in [7], in assay [8], in assay [9] and in [14] was “inactive” throughout. Further, the Potency result in assay [10], in assay [11], in assay [18], in assay [15] and in assay [19] was “inactive” in each case.

Regarding `O=C(O)C(Cc1cc(I)c(O)c(I)c1)c1ccccc1` (stereo unspecified), the compound was classed as inactive in assay [1], in assay [16], in assay [3], in assay [4] and in [6]. Also, the Potency entry in assay [5], in assay [17], in [7], in assay [13], in [9] and in assay [14] was “inactive” throughout. The Potency result in assay [10], in assay [11], in assay [15] and in assay [12] was “inactive” each time.

As for `CCC1(C)CC(=O)NC1=O` (stereo unspecified), the compound was called inactive in assay [1], in assay [16], in [3], in assay [4] and in assay [6]. The Potency entry in assay [5], in [7], in [13], in assay [9], in [10] and in assay [11] was “inactive” throughout. In addition, the Potency entry in [15] and in assay [12] was “inactive” throughout.

Take `CNC(=S)NC`: the call in [1], in [16], in [3], in [4] and in assay [6] was inactive. The Potency entry in assay [5], in assay [7], in assay [18] and in assay [12] was “inactive” each time. For the same compound, the Potency in assay [9] and in assay [10] was 61.1 µM (active) each time.

`CCCCCCCCCCCCCCC[C@H](O)[C@@H](N)CO`: the outcome in assay [1], in assay [3], in assay [4] and in [6] was inactive. The Potency result in assay [5], in [17], in [7], in [8], in assay [9] and in [14] was “inactive” throughout. In addition, the Potency entry in assay [10], in assay [11], in [18] and in assay [19] was “inactive” each time.

These data come from PubChem BioAssay (Tox21).
